According to PubChem BioAssay (EPA / NIEHS):
Activity calls are given as the source filed them. Rule for the calls: active = hit-call score of the fitted dose curve at least 0.9, where 1 is the maximum; inactive = score below 0.9.

Legend:
Conditions in all cases: mRNA level, 48 h; actives raise or lower the signal
[1] = read-out: Fatty acid synthase (Homo sapiens) (UniProt P49327); test: LTEA_HepaRG_FASN: Life Technologies and Expression Analysis (LTEA) Assay for Fatty Acid Synthase (FASN) using HepaRG (AID 2283448);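 for AC50: differentiated human HepaRG liver cells in serum-free induction medium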
In short: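 Cells were plated, cultured 48 h, switched to serum-free induction medium, then dosed in duplicate (max 100 uM, half-log dilutions, 0.5% DMSO) for 48 h. RNA was then isolated and FASN quantified by qRT-PCR.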

[2] = read-out: Cyclin D2 (CCND2), CCND2 (gene 894); test: LTEA_HepaRG_CCND2: Life Technologies and Expression Analysis (LTEA) Assay for Cyclin D2 (CCND2) using HepaRG (AID 2283449)
In short: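 CCND2 transcript levels, quantified by qRT-PCR and normalised to three housekeeping genes, were fitted bidirectionally against 0.5% DMSO. HepaRG cultures were dosed 48 h in duplicate with an 8-point half-log series up to 100 uM.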

[3] = read-out: Cyclin D1 (CCND1), CCND1 (gene 595); test: LTEA_HepaRG_CCND1: Life Technologies and Expression Analysis (LTEA) Assay for Cyclin D1 (CCND1) using HepaRG (AID 2283451);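 for AC50: differentiated human HepaRG liver cells in serum-free induction medium; TaqMan qRT-PCR transcript level normalised to ACTB GAPDH and POLR2A housekeeping genes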
In short: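 Expression change is measured by qRT-PCR in HepaRG cells after 48 h treatment across eight concentrations topping at 100 uM, with duplicate wells and DMSO (0.5%) serving as baseline for bidirectional fitting.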

[4] = read-out: catalase (CAT), CAT (gene 847); test: LTEA_HepaRG_CAT: Life Technologies and Expression Analysis (LTEA) Assay for catalase (CAT) using HepaRG (AID 2283452);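 for AC50: TaqMan qRT-PCR signal normalized to ACTB GAPDH and POLR2A housekeeping genes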
In short: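 Expression of CAT was quantified by TaqMan qRT-PCR with ACTB/GAPDH/POLR2A normalization after 48 h chemical exposure of HepaRG. Eight-point half-log series, top 100 uM, in 0.5% DMSO; gain or loss fitted against vehicle.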

[5] = read-out: Cytochrome P450 (CYP1A1), CYP1A1 (gene 1543); test: LTEA_HepaRG_CYP1A1: Life Technologies and Expression Analysis (LTEA) Assay for Cytochrome P450 (CYP1A1) using HepaRG (AID 2283454)
In short: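 Using HepaRG cultures with 0.5% DMSO as vehicle, eight-concentration exposures (max 100 uM) lasted 48 h. Transcript levels were measured by TaqMan qRT-PCR and normalized to ACTB, GAPDH and POLR2A.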

[6] = read-out: CFLAR gene, CFLAR (gene 8837); test: LTEA_HepaRG_CFLAR: Life Technologies and Expression Analysis (LTEA) Assay for CFLAR gene using HepaRG (AID 2283455)
In short: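 Transcript level by qRT-PCR (normalized to ACTB, GAPDH and POLR2A) after 48 h chemical exposure of HepaRG cells, top concentration 100 uM with half-log steps, 0.5% DMSO vehicle, duplicates; fitted bidirectionally against DMSO baseline.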

[7] = read-out: Forkhead box O1 (FOXO1), FOXO1 (gene 2308); test: LTEA_HepaRG_FOXO1: Life Technologies and Expression Analysis (LTEA) Assay for Forkhead box O1 (FOXO1) using HepaRG (AID 2283456)
In short: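 FOXO1 transcript quantified by qRT-PCR after 48 h chemical exposure (top 100 uM, half-log steps, 0.5% DMSO) of HepaRG cells, housekeeping-normalized (ACTB/GAPDH/POLR2A). Changes fitted in both directions relative to vehicle.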

[8] = read-out: growth arrest and DNA damage 45 (GADD45A), GADD45A (gene 1647); test: LTEA_HepaRG_GADD45A: Life Technologies and Expression Analysis (LTEA) Assay for growth arrest and DNA damage 45 (GADD45A) using HepaRG (AID 2283458)
In short: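 Transcript induction or loss, quantified by TaqMan qRT-PCR against three housekeeping genes, is the read-out. HepaRG cells received chemicals for 48 h across eight half-log concentrations from 100 uM in 0.5% DMSO; gain and loss fitted relative to DMSO.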

[9] = read-out: Forkhead box O3 (FOXO3), FOXO3 (gene 2309); test: LTEA_HepaRG_FOXO3: Life Technologies and Expression Analysis (LTEA) Assay for Forkhead box O3 (FOXO3) using HepaRG (AID 2283459)
In short: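 FOXO3 transcript measured by qRT-PCR (normalized to ACTB, GAPDH, POLR2A) after 48 h exposure of HepaRG cells in serum-free induction medium. Duplicates, eight half-log concentrations up to 100 uM, 0.5% DMSO; gain or loss fitted against DMSO.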

[10] = read-out: ABC Transporter (ABCB1), ABCB1 (gene 5243); test: LTEA_HepaRG_ABCB1: Life Technologies and Expression Analysis (LTEA) Assay for ABC Transporter (ABCB1) using HepaRG (AID 2283460)
In short: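 ABCB1 transcript level measured by TaqMan qRT-PCR against three housekeeping genes after 48 h chemical exposure of differentiated HepaRG cells. Top concentration 100 uM, half-log steps, eight points, 0.5% DMSO vehicle; bidirectional fit relative to DMSO.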

[11] = read-out: growth arrest and DNA damage 45 (GADD45B), GADD45B (gene 4616); test: LTEA_HepaRG_GADD45B: Life Technologies and Expression Analysis (LTEA) Assay for growth arrest and DNA damage 45 (GADD45B) using HepaRG (AID 2283461)
In short: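 Human HepaRG monolayers receive chemicals for 48 h at eight half-log concentrations, highest 100 uM, in 0.5% DMSO. Expression is measured by TaqMan qRT-PCR and normalized to ACTB, GAPDH and POLR2A.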

[12] = read-out: ABC Transporter (ABCC3), ABCC3 (gene 8714); test: LTEA_HepaRG_ABCC3: Life Technologies and Expression Analysis (LTEA) Assay for ABC Transporter (ABCC3) using HepaRG (AID 2283462)
In short: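 Transcriptional change of ABCC3 in HepaRG after 48 h treatment, determined by qRT-PCR normalized to endogenous controls. Concentrations spanned eight half-log steps to 100 uM in 0.5% DMSO.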

[13] = read-out: ABC Transporter (ABCB11), ABCB11 (gene 8647); test: LTEA_HepaRG_ABCB11: Life Technologies and Expression Analysis (LTEA) Assay for ABC Transporter (ABCB11) using HepaRG (AID 2283463)
In short: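 ABCB11 transcript levels quantified by TaqMan qRT-PCR against three housekeeping genes after 48 h chemical exposure of HepaRG cultures. Concentrations up to 100 uM in half-log steps, 0.5% DMSO vehicle; both induction and suppression scored.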

[14] = read-out: Cyclin Dependent Kinase Inhibitor 1A (CDKN1A), CDKN1A (gene 1026); test: LTEA_HepaRG_CDKN1A: Life Technologies and Expression Analysis (LTEA) Assay for Cyclin Dependent Kinase Inhibitor 1A (CDKN1A) using HepaRG (AID 2283450)
In short: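 Gain or loss of CDKN1A transcript is scored by bidirectional fitting against 0.5% DMSO vehicle. Human HepaRG cultures receive chemicals for 48 h across an 8-point series peaking at 100 uM; expression comes from qRT-PCR.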

[15] = read-out: flavin-containing dimethylaniline monooxygenases 3 (FMO3), FMO3 (gene 2328); test: LTEA_HepaRG_FMO3: Life Technologies and Expression Analysis (LTEA) Assay for flavin-containing dimethylaniline monooxygenases 3 (FMO3) using HepaRG (AID 2283453);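 for AC50: differentiated human HepaRG liver cells in serum-free induction medium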
In short: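 FMO3 transcript quantified by TaqMan qRT-PCR against three housekeeping genes after 48 h chemical exposure of HepaRG cells. Eight-point half-log series, top 100 uM, 0.5% DMSO vehicle; phenobarbital 1mM induction control; up- or down-regulation fitted.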

[16] = read-out: Tumor necrosis factor receptor superfamily member 6 (Homo sapiens) (UniProt P25445); test: LTEA_HepaRG_FAS: Life Technologies and Expression Analysis (LTEA) Assay for Fas cell surface death receptor (FAS) using HepaRG (AID 2283447)
In short: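 FAS transcript level was measured by TaqMan qRT-PCR against three housekeeping genes after 48 h chemical exposure. Cells were HepaRG, 0.5% DMSO vehicle, with a top concentration of 100 uM and half-log dilutions over eight points, in duplicate.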

Measured: AC50

Fatty acid synthase (Homo sapiens), sequence (P49327 whole entry, looked up): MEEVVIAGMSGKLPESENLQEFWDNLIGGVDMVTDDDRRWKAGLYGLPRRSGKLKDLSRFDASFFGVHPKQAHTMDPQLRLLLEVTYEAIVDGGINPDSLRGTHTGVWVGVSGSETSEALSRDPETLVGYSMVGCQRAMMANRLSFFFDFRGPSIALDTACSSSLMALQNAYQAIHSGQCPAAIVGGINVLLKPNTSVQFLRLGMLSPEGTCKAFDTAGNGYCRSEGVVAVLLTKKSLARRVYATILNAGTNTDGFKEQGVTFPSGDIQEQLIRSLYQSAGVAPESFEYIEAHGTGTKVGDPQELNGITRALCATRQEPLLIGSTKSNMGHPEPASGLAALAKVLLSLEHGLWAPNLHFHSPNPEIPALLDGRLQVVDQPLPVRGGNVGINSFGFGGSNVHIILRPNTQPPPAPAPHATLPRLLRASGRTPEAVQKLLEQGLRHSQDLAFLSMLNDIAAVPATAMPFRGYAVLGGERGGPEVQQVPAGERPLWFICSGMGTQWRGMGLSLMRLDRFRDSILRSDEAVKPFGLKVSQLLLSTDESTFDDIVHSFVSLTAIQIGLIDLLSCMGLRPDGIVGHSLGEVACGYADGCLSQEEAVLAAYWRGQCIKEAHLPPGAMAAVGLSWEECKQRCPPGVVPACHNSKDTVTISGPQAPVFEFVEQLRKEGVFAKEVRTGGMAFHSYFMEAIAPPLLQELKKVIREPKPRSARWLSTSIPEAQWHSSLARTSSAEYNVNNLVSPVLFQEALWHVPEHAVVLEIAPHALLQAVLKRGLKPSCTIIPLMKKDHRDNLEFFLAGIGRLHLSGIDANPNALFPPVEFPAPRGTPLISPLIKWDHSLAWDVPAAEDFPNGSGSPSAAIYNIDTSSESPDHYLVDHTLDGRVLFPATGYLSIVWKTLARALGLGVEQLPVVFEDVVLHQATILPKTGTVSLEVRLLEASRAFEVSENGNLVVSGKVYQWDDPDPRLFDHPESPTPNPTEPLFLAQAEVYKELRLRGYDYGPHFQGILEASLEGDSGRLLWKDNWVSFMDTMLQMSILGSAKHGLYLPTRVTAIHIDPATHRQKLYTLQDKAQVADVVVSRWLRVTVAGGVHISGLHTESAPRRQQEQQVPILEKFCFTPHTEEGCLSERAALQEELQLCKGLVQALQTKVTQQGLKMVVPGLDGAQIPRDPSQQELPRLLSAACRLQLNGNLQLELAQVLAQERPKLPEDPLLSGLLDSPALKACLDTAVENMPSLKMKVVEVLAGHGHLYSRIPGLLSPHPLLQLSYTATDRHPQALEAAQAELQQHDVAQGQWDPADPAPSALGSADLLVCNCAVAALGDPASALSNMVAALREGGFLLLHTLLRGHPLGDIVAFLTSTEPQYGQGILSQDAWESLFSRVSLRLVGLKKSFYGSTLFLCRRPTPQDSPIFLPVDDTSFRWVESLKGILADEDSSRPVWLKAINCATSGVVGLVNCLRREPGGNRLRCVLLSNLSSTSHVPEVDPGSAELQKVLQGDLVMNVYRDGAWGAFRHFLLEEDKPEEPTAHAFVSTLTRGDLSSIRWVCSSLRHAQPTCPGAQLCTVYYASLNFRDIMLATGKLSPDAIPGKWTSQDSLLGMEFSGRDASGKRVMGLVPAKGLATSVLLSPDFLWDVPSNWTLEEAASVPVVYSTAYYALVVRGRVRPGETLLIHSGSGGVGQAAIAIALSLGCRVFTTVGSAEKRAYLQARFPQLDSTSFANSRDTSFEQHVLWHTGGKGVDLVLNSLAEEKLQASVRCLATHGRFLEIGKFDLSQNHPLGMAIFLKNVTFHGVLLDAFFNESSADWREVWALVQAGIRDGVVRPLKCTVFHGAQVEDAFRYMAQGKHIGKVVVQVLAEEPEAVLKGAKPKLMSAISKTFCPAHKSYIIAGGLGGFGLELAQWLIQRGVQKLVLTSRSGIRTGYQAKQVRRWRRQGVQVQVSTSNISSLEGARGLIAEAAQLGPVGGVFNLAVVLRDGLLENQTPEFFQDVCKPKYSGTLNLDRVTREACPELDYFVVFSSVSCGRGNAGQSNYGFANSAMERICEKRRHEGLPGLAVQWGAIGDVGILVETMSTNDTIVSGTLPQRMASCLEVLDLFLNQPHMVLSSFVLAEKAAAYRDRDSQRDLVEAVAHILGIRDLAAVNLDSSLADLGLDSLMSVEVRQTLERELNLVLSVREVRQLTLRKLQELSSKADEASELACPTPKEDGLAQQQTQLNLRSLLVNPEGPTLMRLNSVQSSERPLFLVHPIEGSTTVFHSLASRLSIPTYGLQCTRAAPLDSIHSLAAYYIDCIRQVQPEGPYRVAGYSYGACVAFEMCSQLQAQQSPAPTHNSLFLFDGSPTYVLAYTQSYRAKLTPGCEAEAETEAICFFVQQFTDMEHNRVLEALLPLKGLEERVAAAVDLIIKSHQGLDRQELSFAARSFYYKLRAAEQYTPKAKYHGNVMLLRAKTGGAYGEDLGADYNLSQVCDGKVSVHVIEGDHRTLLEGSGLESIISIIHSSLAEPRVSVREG

Cc1cccc2ccccc12
not listed: [14] | [15] | [16]
inactive: all other assays above

c1ccc2ccccc2c1
not listed: [15] | [16]
inactive: all other assays above

Cc1occc1C(=O)Nc1ccc(C(=O)N2CCC(F)(F)/C(=C\C(=O)N3CCC(N4CCCCC4)CC3)c3ccccc32)cc1
inactive: [2] | [7] | [8] | [9] | [10]
active: [1] 19.4 µM | [3] 39.9 µM | [4] 31.2 µM | [15] 44 µM | [5] 16.8 µM | [6] 31.2 µM | [12] 47 µM | [13] 44.5 µM

c1ccc2n[nH]nc2c1
not listed: [11] | [14]
inactive: all other assays above

CN(C)C(=O)C1(N2CCCCC2)CCN(CC[C@@]2(c3ccc(Cl)c(Cl)c3)CN(C(=O)c3ccccc3)CCO2)CC1
active: [1] 61 µM | [3] 47.2 µM | [4] 17.2 µM | [15] 13.7 µM | [5] 24.7 µM | [6] 61.9 µM | [7] 47.2 µM | [10] 23.4 µM | [12] 79.4 µM | [13] 26 µM
inactive: [2] | [8] | [9]

CC(C)(C)c1csc(-c2cc3cc(OCc4ccccc4CC(=O)O)ccc3o2)n1
inactive: [2] | [8] | [9] | [12]
active: [1] 84 µM | [3] 50 µM | [4] 28.3 µM | [15] 73.5 µM | [5] 12.2 µM | [6] 73.5 µM | [7] 81.3 µM | [10] 79 µM | [13] 15.8 µM

CCN(CC)C(=O)c1cc(S(=O)(=O)Cc2ccccc2)c(N2CCC(c3ccccc3)CC2)cc1N(CC)CCN(C)C
active: [1] 4.87 µM | [4] 30.2 µM | [5] 7.21 µM | [10] 35.1 µM | [12] 31 µM
not listed: [11] | [14] | [15] | [16]
inactive: all other assays above

Cc1ccc(C(C)C)cc1
active: [5] 74.9 µM
not listed: [2] | [15] | [16]
inactive: all other assays above

NCc1cccc(C2CCN(C(=O)c3ccc(C#Cc4ccccc4F)o3)CC2)c1
active: [1] 50 µM | [4] 50 µM | [5] 12.7 µM | [6] 89.9 µM | [8] 78.9 µM | [10] 50 µM | [13] 78 µM
inactive: [2] | [14] | [3] | [7] | [9] | [11] | [12]

CCCCCCCCCCCO
not listed: [11] | [15] | [16]
inactive: all other assays above

CCN(Cc1cccnc1)C(=O)c1cccc(Cl)c1[C@]1(C)C(=O)N(Cc2ccc(OC)cc2OC)c2ccc(Cl)cc21
inactive: [3] | [5] | [6] | [7] | [10] | [12]
active: [16] 21.3 µM | [1] 5.5 µM | [4] 18.4 µM | [15] 16.6 µM | [8] 18.1 µM | [9] 8.39 µM | [13] 23.6 µM

CC1(C)NC(=O)N(c2ccc([N+](=O)[O-])c(C(F)(F)F)c2)C1=O
active: [14] 80.8 µM | [15] 76.6 µM | [8] 50 µM | [10] 50 µM | [12] 75.3 µM | [13] 77.1 µM
not listed: [2] | [4] | [16]
inactive: all other assays above

OCCO
active: [9] 12.7 µM
not listed: [16]
inactive: all other assays above

O=c1ccc2ccccc2o1
not listed: [11] | [14] | [16]
inactive: all other assays above

Oc1ccccc1
not listed: [11] | [14] | [15] | [16]
inactive: all other assays above

CN(C[C@@H](CC[N+]12CCC(C3CCCCC3)(CC1)CC2)c1ccc(Cl)c(Cl)c1)C(=O)c1cc(C(F)(F)F)cc(C(F)(F)F)c1
inactive: [2] | [11] | [12]
active: [1] 13 µM | [3] 28.9 µM | [4] 17.5 µM | [5] 14.9 µM | [6] 50 µM | [7] 35.9 µM | [8] 0.171 µM | [9] 30.6 µM | [10] 74.2 µM | [13] 14.5 µM
